70 compounds from PubChem BioAssay AID2550 (Johns Hopkins Ion Channel Center, 2010) can be followed below.

About 380 (0.12%) of roughly 310,000 compounds were called active.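 The calls were made as follows: active = B-score of the integrated fluorescence ratio above library mean plus 3 SD, and starting fluorescence ratio within library mean plus 5 SD; inactive = the rest.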 What follows is part of a selection rich in actives, with near analogues and random picks from the rest.

The target of this experiment is Short transient receptor potential channel 6 (Mus musculus) (UniProt Q61143). Briefly: small molecules opening TRPC6 cation channel – cell-based, HEK293, membrane potential dye, primary screen (AID 2550).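 Also: higher score means more depolarization so channel activation.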 The following applies: HEK293-TRPC6 membrane potential dye fluorescence, at 10 µM; hits give high values.
Short transient receptor potential channel 6 (Mus musculus), sequence (Q61143 whole entry, looked up): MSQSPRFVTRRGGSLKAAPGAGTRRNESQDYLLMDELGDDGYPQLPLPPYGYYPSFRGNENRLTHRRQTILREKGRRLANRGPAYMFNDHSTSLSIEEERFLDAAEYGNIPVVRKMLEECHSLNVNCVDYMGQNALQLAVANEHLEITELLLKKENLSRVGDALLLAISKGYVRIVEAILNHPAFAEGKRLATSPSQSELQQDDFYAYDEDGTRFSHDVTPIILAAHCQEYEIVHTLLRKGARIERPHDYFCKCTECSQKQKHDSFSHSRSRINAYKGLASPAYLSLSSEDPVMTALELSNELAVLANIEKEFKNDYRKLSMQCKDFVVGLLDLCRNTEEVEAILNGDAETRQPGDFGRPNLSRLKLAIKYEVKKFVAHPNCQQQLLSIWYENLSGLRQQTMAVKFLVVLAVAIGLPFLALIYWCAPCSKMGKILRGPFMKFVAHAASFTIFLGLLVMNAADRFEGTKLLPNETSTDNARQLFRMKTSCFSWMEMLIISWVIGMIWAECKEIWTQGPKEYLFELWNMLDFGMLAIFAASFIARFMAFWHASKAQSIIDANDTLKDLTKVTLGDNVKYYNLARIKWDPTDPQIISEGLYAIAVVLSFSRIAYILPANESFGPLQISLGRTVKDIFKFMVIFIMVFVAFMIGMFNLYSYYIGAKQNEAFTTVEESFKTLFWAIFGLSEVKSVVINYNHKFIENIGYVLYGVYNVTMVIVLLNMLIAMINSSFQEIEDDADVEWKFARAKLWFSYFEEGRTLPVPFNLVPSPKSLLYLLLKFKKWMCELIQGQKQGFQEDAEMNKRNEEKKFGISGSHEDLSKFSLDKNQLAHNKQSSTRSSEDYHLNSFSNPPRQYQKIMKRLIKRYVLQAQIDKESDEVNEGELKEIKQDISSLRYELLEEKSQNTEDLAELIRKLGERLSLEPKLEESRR
`CCOC(CNC(=O)C(=O)NCC(c1ccco1)N1CCN(c2ccc(OC)cc2)CC1)OCC` (stereo not given): the B-score result was “inactive”. Regarding `COc1ccccc1N1CCN(C(=O)c2ccc(NC3=NC4CS(=O)(=O)CC4S3)cc2)CC1` (stereo not given), the B-score result is “inactive”. With `CCCN(CCC)c1nc2c(C)cccn2c(=O)c1/C=C1/SC(=S)N(Cc2ccco2)C1=O` the entry was “inactive”; with `COc1cc(OC)c(C2=NOC(C(=O)Nc3c(C)n(C)n(-c4ccccc4)c3=O)C2)cc1Cl` (stereo not given), “inactive”.

Regarding `Cc1ccc(NC(=O)c2sc3nc(N)c(C#N)cc3c2N)cc1`, the B-score result is “inactive”. Next, `CCN(CC(=O)NCc1ccc(Cl)cc1)C(=O)CSc1ccccc1`: “inactive”. Next, `C[C@]1(C(=O)NCCc2c[nH]c3ccccc23)C=C[C@@H](Cc2ccccc2)N1C(=O)c1ccccc1`: “inactive”; `CCN1C(=NCCc2cccnc2)N[C@@H](c2ccccc2)[C@H](C(=O)OC)[C@H]1C`: “inactive”; `CC(C)(C)n1nnnc1C(c1ccc(Cl)cc1)N1CCSCC1` (stereo not given): “inactive”. With `Cc1cc2c(cc1C)[n+](C)cn2CC(O)COCC1CC=CCC1` (stereo not given) the entry was “inactive”; with `CCN(CC)C(=O)N1CCN(C(=O)c2ccc(C)cn2)CC1`, “inactive”.

For the compound `COC(=O)c1ccc(NC(=O)CSc2nnc(CNc3ccc(OC)cc3)n2C)cc1`, the B-score entry is “inactive”.

As for `CC1(C)OC(=O)C(=CSc2ccc(C(C)(C)C)cc2)C(=O)O1`, the B-score entry was “inactive”. Next, `O=C(COc1ccccc1)Nc1nonc1NC(=O)COc1ccccc1`: “inactive”.

In the case of `Cc1nn(-c2ccccc2)c2sc(C(=O)N(Cc3ccco3)C(C)C(=O)NC(C)(C)C)cc12` (stereo not given), the B-score entry is “inactive”. For the compound `O=C1NC(=O)C(c2ccc(Cl)cc2)N1` (stereo not given), the B-score result was “inactive”. Next, `CCO[C@@H]1OC(C(=O)NC2CC2)=C[C@H](C)[C@H]1CCCO`: “inactive”; `COc1ccccc1CN1CCNC(=O)C1CC(=O)N(C)CC1CCOCC1` (stereo not given): “inactive”. For `CN1C(C(=O)NCC2CC2)CC2Cn3c(nc4ccccc43)C21` (stereo not given), the B-score result is “inactive”. Take `CC(=O)c1ccc(NC(=O)C(C)NCc2ccc(Cl)cc2)cc1` (stereo not given): the B-score result is “inactive”.

For `CC1CCCCC1NC(=O)CSc1nnc(-c2ccncc2)n1CCCN(C)C` (stereo not given), the B-score result was “inactive”.

For `CCCCc1c(O)nc2n(c1=O)CCS2`, the B-score entry is “inactive”. In the case of `CN(C)C(CNC(=O)c1ccc(S(=O)(=O)NCc2ccco2)cc1)c1ccccc1` (stereo not given), the B-score result was “inactive”. With `N#Cc1ccc(-c2ccc(Cl)cc2)nc1Oc1ccc(F)cc1` the entry was “inactive”; with `COc1cccc(CNC(=O)C2CC(=O)N(C3CCCCCCC3)C2)c1` (stereo not given), “inactive”. Next, `Nc1ccc(SCCN2C(=O)c3ccccc3C2=O)cc1`: “inactive”. Next, `O=C(Nc1ccc(N2CCCC2=O)cc1)c1cncc(Br)c1`: “inactive”; `CN1CCN(c2cc3c(cc2F)c(=O)c(C(=O)O)cn3CCF)CC1`: “inactive”.

In the case of `O=[N+]([O-])c1ccccc1N/N=C1\CCc2ccccc21`, the B-score entry is “inactive”. Next, `Cn1c(-c2ccc(C(=O)c3ccccc3)s2)nc2ccccc21`: “inactive”; `Cc1ccc(C)c(-c2nnc(NC(=O)CS(=O)(=O)c3ccccc3)o2)c1`: “inactive”; `CCc1ccc2oc(=O)cc(CN3CCCCC3C)c2c1` (stereo not given): “inactive”. Next, `Cc1ccccc1-n1nnnc1SCCCC(=O)c1ccc(F)cc1`: “inactive”.

Consider `Oc1ccc(CNc2ccccc2O)cc1`, for which the B-score entry was “inactive”. With `Cc1ccc(CNC(=O)Cn2c(=O)c3sccc3n(Cc3cccc([N+](=O)[O-])c3)c2=O)cc1` the entry was “inactive”; with `Cc1cccc(NC(=O)Nc2ccc3c(c2)OCO3)n1`, “inactive”. Consider `CC(C)Cc1oc(C(=O)O)cc1CN`, for which the B-score entry was “inactive”. Next, `CCn1cc(C(=O)N2CC=C(c3ccccc3)CC2)c(=O)c2ccc(C)nc21`: “inactive”; `COc1ccc(-n2cc(-c3ccccc3)c3c(=S)nc[nH]c32)cc1`: “inactive”. With `C#CC(C)(C)NC(=O)c1cnc(-c2ccccc2)nc1-c1ccccc1` the entry was “inactive”; with `CCC(C(=O)OC)n1cnc2scc(-c3ccc(C)cc3)c2c1=O` (stereo not given), “inactive”.

With `CCCCn1c(O)c(N=NC(=O)Cn2c(C(F)(F)F)nc3ccccc32)c2ccccc21`, the B-score result was “inactive”. For `Cc1cc(C)nc(SC(C)C(=O)N/N=C/c2cccs2)n1` (stereo not given), the B-score entry is “inactive”. With `O=C(NCCS(=O)(=O)NCc1ccc(Cl)cc1)c1ccccc1` the entry was “inactive”. As for `COc1cc(CNCCN(C)C)ccc1OCc1c(F)cccc1Cl`, the B-score is 12.5 (active). Turning to `O=c1c2ccccc2cnn1Cc1n[nH]c(=S)n1-c1ccccc1F`, the B-score entry is “inactive”. Next, `CC(=O)N1N=C(c2ccncc2)OC1(Cc1ccccc1)Cc1ccccc1`: “inactive”.

On to `Cn1c(SCC(=O)Nc2ccc(Cl)cc2)nc(O)cc1=O`, for which the B-score entry is “inactive”. On to `CCC(C)N1C(=O)S/C(=C/c2ccc(Sc3nc4ccccc4[nH]3)o2)C1=O` (stereo not given), for which the B-score entry was “inactive”. With `CCCCCCn1cc(C(=O)O)c(=O)c2cc(F)c(N3CCCCC3)cc21` the figure was 12.2 (active).

In the case of `CN1CCN(CCCCOc2ccccc2-c2ccccc2)CC1`, the B-score result is “inactive”. With `CN(C(=O)CC(NC(=O)c1ccccc1)(c1ccccc1)c1ccccc1)c1ccccc1` the entry was “inactive”.

For `O=C(c1ccc(Cl)cc1)n1cnc2ccccc21`, the B-score entry was “inactive”.

In the case of `CC(=O)c1c(C)[nH]c(C(=O)N2CCN(S(=O)(=O)c3ccc(F)c(F)c3)CC2)c1C`, the B-score result is “inactive”. Take `CCOC(=O)/C=c1\s/c(=C\c2ccc(C#N)cc2)c(=O)n1CC(=O)Nc1cccc(C)c1C`: the B-score result was “inactive”. Consider `COCCOC(=O)c1sc(=S)n(CCOC)c1N`, for which the B-score result is “inactive”. With `COc1ccccc1CN1CCN(C(c2ccccc2)c2ccccc2)CC1` the entry was “inactive”; with `COc1ccc(CCC(=O)c2ccc(OC)cc2)cc1`, “inactive”.

`Cc1ccc(NC(=O)CN2C(=O)NC(C)(c3ccc(Cl)cc3)C2=O)c(Br)c1` (stereo not given): the B-score entry was “inactive”. With `COc1ccc(S(=O)(=O)NCC(=O)NC2CC2)cc1OC` the entry was “inactive”; with `CN(C)c1ccc(/C=C2\NC(=S)N(Cc3ccccc3)C2=O)cc1`, 22.1 (active). With `CCc1ccccc1OCC(=O)Nc1ccc2c(c1)OCCO2` the entry was “inactive”; with `COc1cccc(-c2cccc(NC(=O)C3CCN(C4CCC4)CC3)c2)c1`, “inactive”. Next, `CN(C)c1ccnc2sc(C(=O)c3ccccc3)c(N)c12`: “inactive”; `CCOC(=O)c1sc2nc(CSc3ccccc3)[nH]c(=O)c2c1C`: “inactive”; `Nc1[nH][nH]c(=O)c1N=Nc1ccc2c(c1)OCO2`: “inactive”. In the case of `CCc1ccc(/C=N/NC(=O)c2nnn(-c3nonc3N)c2CN2CCc3ccccc32)cc1`, the B-score entry was “inactive”. Next, `CCn1ccnc1CN1CCCC(C(=O)c2ccc3c4c(cccc24)CC3)C1` (stereo not given): “inactive”; `COC(=O)c1ccc(NC(=O)CSc2nnc(C3CC3)n2C)cc1`: “inactive”; `O=C1CSC2=NCN(c3ccccc3)CN12`: “inactive”.
